# Measurements reported in PubChem BioAssay AID485276 (Southern Research Specialized Biocontainment Screening …, 2010).
# Results with a measured potency or affinity are listed apart. The source made the active and inactive calls. How the calls were made is not given here.
# Assay: SV40 cytopathic effect inhibition and cytotoxicity, confirmation, BSC cells, set 3 (AID 485276)
structure (smiles),measurement,value
Oc1ccc(Cc2ccc(O)cc2)cc1,outcome,inactive
